Compounds with a hit are over-represented: about 4.2% of the library has one in this group of screens.
MCF10A rerep: inducers of DNA re-replication in MCF 10A breast cells | 350,000 compounds, 2.9% hits | MCF 10A DNA re-replication, Hoechst nuclear intensity, 48 h | Potency, µM (highest dose often 46.1 µM), usual class: activators | AID 624296; further: nearly all actives have a fitted effect of over 50% in size
SW480 rereplic: DNA re-replication induction in SW480 cells; SW480 DNA re-replication, Hoechst DNA content imaging, 48 h; Potency, µM (titrated, usually from 46.1 µM), actives largely listed as activators; 340,000 compounds, 1.8% hits; further: nearly all actives have a fitted effect of over 55% in size
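250 cells/well; 23 nL cpd via pin tool; 48 hr, 37 C, 5% CO2; Hoechst 40 min; imager read of total nuclear intensity, ex 405/em 500-530 nm.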
Mito fusion yeast: inhibitors of mitochondrial division or activators of mitochondrial fusion; S. cerevisiae fusion-defective mutant growth rescue, CellTiterGlo 48 h; Potency, µM (top dose mostly 46.1 µM), hits mostly activators; 320,000 compounds, 0.23% hits; further: nearly all actives have a fitted effect of over 45% in size
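Yeast fusion mutant, YPEG (non-fermentable carbon), compound, 48 h at 37C non-permissive; CellTiterGlo added, 10 min RT, luminescence read. Rescued growth = division inhibition.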
AT treatment: potential ataxia-telangiectasia treatment; F2112 A-T fibroblasts, KAP-1 phosphorylation AlphaLISA; neocarzinostatin DNA damage 30 min before lysis; Potency, µM (series often up to 57.5 µM), actives largely listed as activators; 320,000 compounds, 0.19% hits; AID 485349; further: nearly all actives have a fitted effect of over 45% in size
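hTERT-immortalized A-T patient fibroblasts (F2112), 500 cells/well in OPTI-MEM, 1% FBS, got compounds for 60 min, then NCS for 30 min at 37C. Lysates were then assayed for phospho-KAP-1 by AlphaLISA (anti-pKAP1 donor, anti-KAP1 acceptor beads), 6 hr at 25C.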
a7 integrin act: activators of alpha7 integrin expression for muscular dystrophy | Potency, µM (titrated, usually from 38.3 µM), most hits filed as activators | alpha7betagal myoblasts, beta-gal FDG fluorescence, 48 h | 350,000 compounds, 0.064% hits; further: nearly all actives have a fitted effect of over 60% in size
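alpha7betagal+/- myoblasts (passage 13, 250/well) treated 48 h at 37C with compounds at 1:260 dilution of DMSO stock. Lysed, then beta-galactosidase activity read as FDG fluorescence (ex 480/em 540) after 30 min, with pre-read for autofluorescence.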
Of the large screens only hits and unclear results are named; the others gave an inactive call. The call rests on the fitted dose curve; in most records, active means well fitted activation curve with a large enough effect; inconclusive means small, poorly fitted or top-dose-only effect; inactive means no such curve, though single readings can be large or run the other way.

Cc1ccc(C2N(C)c3ccccc3-c3nc4ccccc4n32)o1 (stereo not drawn)	MCF10A rerep inconclusive, SW480 rereplic inconclusive, Mito fusion yeast inconclusive
CC(C)n1nc(C(=O)OCC(=O)N2CC(=O)Nc3ccccc32)c2ccccc2c1=O	none
CN1c2ccccc2-c2nc3ccccc3n2C1c1cccs1 (stereo not drawn)	MCF10A rerep 10µM, SW480 rereplic inconclusive, Mito fusion yeast inconclusive, AT treatment inconclusive
O=C(Nc1ccccc1OCc1ccccc1)c1ccccc1Br	MCF10A rerep 0.581µM, SW480 rereplic inconclusive
CC(C)(C)OC(=O)NCCCC[C@H](NC(=O)c1nc[nH]c1C(=O)N[C@@H](CCCCNC(=O)OC(C)(C)C)C(=O)OC(C)(C)C)C(=O)OC(C)(C)C	MCF10A rerep inconclusive, SW480 rereplic inconclusive, AT treatment 22µM
Cc1ccc2c(CNCc3ccccc3)cc(=O)oc2c1	MCF10A rerep 12µM, SW480 rereplic 8.2µM
Cc1ccc(NC(=O)CSc2nnnn2-c2ccc3c(c2)OCO3)cc1C	MCF10A rerep 16.4µM, SW480 rereplic inconclusive
COc1ccc(N2CC(C(=O)N3CCc4ccccc43)CC2=O)cc1 (stereo not drawn)	none (no result: Mito fusion yeast, AT treatment)
CCN(CC)CCCN(Cc1cc2cc(OC)ccc2[nH]c1=O)C(=O)Nc1ccccc1	none
COCC1CCN(C(=O)c2ccc3oc(Cc4ccc(Cl)cc4)nc3c2)C1 (stereo not drawn)	none (no result: Mito fusion yeast, AT treatment)
CCN(C[C@H]1N[C@@](C)(C(=O)OC)[C@H]2C(=O)N(Cc3ccccc3)C(=O)[C@@H]12)C(=O)C1CCCCC1	SW480 rereplic 1.46µM, AT treatment inconclusive (no result: Mito fusion yeast)
CCOC(=O)COc1cccc2c(=O)n(CC(=O)NCc3ccccc3)ccc12	MCF10A rerep 1.5µM, SW480 rereplic inconclusive
CC(=O)[C@@H]1[C@@H]2C(=O)N(Cc3ccccc3)C(=O)[C@@H]2C2c3ccccc3C=CN21 (stereo partly drawn)	MCF10A rerep 5.8µM
COc1ccccc1C(=O)NCC(=O)OCC(=O)c1cccc2ccccc12	MCF10A rerep inconclusive
COc1ccc(NC(=S)NC(=O)/C=C/c2ccco2)cc1	MCF10A rerep inconclusive
CC(C)(C)[C@@H]1C=C(C(=O)N2CCN(Cc3ccc4c(c3)OCO4)CC2)O[C@H](OCc2ccc(CO)cc2)C1	none
Nc1nnnn1/N=C/C=C/c1ccccc1	none
CN(Cc1cn[nH]c1-c1ccc2c(c1)OCO2)C1CCOCC1	none
O=C(Nc1ccc(Cl)cc1N1CCOCC1)C1CCCCC1	a7 integrin act 7.1µM
COc1cccc(CC(=O)OCC(=O)NC2CCCC2)c1	none
O=C1CN(C(=O)c2ccccc2F)c2ccccc2N1	none
CC(=O)c1ccc(NC(=O)c2cccc(N3C(=O)c4ccccc4C3=O)c2)cc1	none
COc1cc2c(cc1OC)C1(Nc3c-2c(Cc2ccccc2)nn3-c2ccccc2)C(=O)Nc2ccccc21 (stereo not drawn)	MCF10A rerep 6.5µM, SW480 rereplic inconclusive (no result: AT treatment)
Cc1cc(C(=O)COc2ccccc2C(N)=O)c(C)n1C1CC1	MCF10A rerep 0.58µM
O=C(CN1CCCCC1)Nc1ccccc1Oc1ccccc1	MCF10A rerep 18µM
O=C(O)CCCC(=O)N1CCCC1	none
O=C1/C(=C\c2cccc([N+](=O)[O-])c2O)SC(=S)N1Cc1ccccc1	none
CCCCN1CC(COCc2ccccc2)Oc2cccc(Oc3cc(C)c(C)c(C)c3)c2S1(=O)=O (stereo not drawn)	SW480 rereplic inconclusive (no result: Mito fusion yeast, AT treatment)
CCc1ccc(C(=O)/C=C/c2ccc([N+](=O)[O-])o2)cc1	MCF10A rerep 8.9µM (no result: AT treatment)
COc1ccc(S(=O)(=O)Nc2c(O)ccc3ccccc23)cc1OC	MCF10A rerep 16µM (no result: Mito fusion yeast, AT treatment)
COc1ccc(C(=O)N2CCN(c3cccc(Cl)c3)CC2)cc1S(=O)(=O)NC1CC1	MCF10A rerep 23µM
CCNC(=O)CN(c1ccc(CC)cc1)S(C)(=O)=O	none
CCCCCC(=O)N/N=C/c1ccc([N+](=O)[O-])o1	SW480 rereplic 8.9µM (no result: AT treatment)
Fc1ccc(CN2CCN(C(c3ccccc3)c3ccccc3)CC2)cc1	AT treatment inconclusive
CCN(C[C@H]1N[C@@](Cc2ccccc2)(C(=O)OC)[C@H]2C(=O)N(Cc3ccccc3)C(=O)[C@@H]12)C(=O)C1CCCCC1	SW480 rereplic inconclusive (no result: Mito fusion yeast)
COc1ccc(OC)c(NC(=O)CN(Cc2ccccc2)S(C)(=O)=O)c1	MCF10A rerep 1µM
Cc1sc(NC(=O)c2c(F)cccc2F)nc1-c1ccccc1	MCF10A rerep inconclusive, SW480 rereplic inconclusive
CCOC(=O)c1ccccc1O	none (no result: Mito fusion yeast, AT treatment, a7 integrin act)
COc1ccc(NC(=O)CC(c2ccc(F)cc2)c2ccc(OC(C)C)cc2)cc1 (stereo not drawn)	MCF10A rerep 18µM
O=C(/C(=C\c1ccccc1)c1nc2ccccc2[nH]1)c1ccc(Cl)cc1	MCF10A rerep 4.11µM, SW480 rereplic inconclusive
CC(CO)NS(=O)(=O)c1cc(Cl)ccc1F (stereo not drawn)	none (no result: MCF10A rerep, SW480 rereplic, Mito fusion yeast, AT treatment)
CN(C(=O)c1cccc(C(F)(F)F)c1)C1CCCc2ccccc21 (stereo not drawn)	none
O=C(Cc1ccc2c(c1)OCO2)NN=Cc1ccc([N+](=O)[O-])o1	MCF10A rerep inconclusive, SW480 rereplic 18µM (no result: Mito fusion yeast)
COc1cccc(Oc2ccc(C(F)(F)F)cc2NC(=O)CN2C(=O)NC3(CCCC3)C2=O)c1	MCF10A rerep 18µM (no result: Mito fusion yeast)
CC1CCN(c2oc(-c3cccc4ccccc34)nc2C#N)CC1	MCF10A rerep 10µM
O=C(CSc1ncnc2ccccc12)Nc1ccc2c(c1)OCO2	MCF10A rerep inconclusive
CCCCNC(=S)NNC(=O)CCn1nc(C)c(Br)c1C	SW480 rereplic 8.2µM
C#CCN(C[C@@H]1[C@@H](OC(=O)NCc2ccccc2F)[C@@H](OC(=O)NCc2ccccc2F)Cn2c(=O)ccc(=O)n21)S(=O)(=O)c1ccc(C)cc1	none (no result: MCF10A rerep, SW480 rereplic, Mito fusion yeast, AT treatment)
CC(C)Oc1ccc(C(CC(=O)O)c2ccc(F)cc2)cc1 (stereo not drawn)	a7 integrin act inconclusive
Cc1nnc2ccc(-c3ccc(NS(=O)(=O)c4ccc(Cl)s4)cc3)nn12	none
ClC(Cl)(c1nnnn1-c1ccccc1)c1nnnn1-c1ccccc1	MCF10A rerep inconclusive, SW480 rereplic 13µM
CCC(=O)N(C1=C(NC(C)C)C(=O)c2ccccc2C1=O)C(C)C	AT treatment inconclusive, a7 integrin act inconclusive
COC(=O)c1ccc2c(=O)n(CCCCCC(=O)N3CCN(c4ccccc4)CC3)c(=O)[nH]c2c1	MCF10A rerep 15µM (no result: AT treatment)

Assay outcomes as filed in PubChem BioAssay.
